Measurements from PubChem BioAssay (NCATS).
Results filed as inconclusive are left out. Activity calls are given as the source filed them. Unless noted, calls come from the whole dose curve; as a rule, active = well fitted curve in the direction sought with a large enough effect; inconclusive = small, poorly fitted or top-dose-only effect, or another doubt; inactive = no such curve, though single readings can be large; an effect the other way counts as inactive or inconclusive.

Legend:
[1] = molecular target: Lysosomal acid glucosylceramidase (Homo sapiens) (UniProt P04062); experiment: Glucocerebrosidase-p2 (AID 348; in the data active = potency below about 10 µM; note: potency is the fitted concentration of half-maximal effect); conditions: purified GBA, blue fluorogenic substrate, 40 min
Lysosomal acid glucosylceramidase (Homo sapiens), sequence (P04062 whole entry, looked up): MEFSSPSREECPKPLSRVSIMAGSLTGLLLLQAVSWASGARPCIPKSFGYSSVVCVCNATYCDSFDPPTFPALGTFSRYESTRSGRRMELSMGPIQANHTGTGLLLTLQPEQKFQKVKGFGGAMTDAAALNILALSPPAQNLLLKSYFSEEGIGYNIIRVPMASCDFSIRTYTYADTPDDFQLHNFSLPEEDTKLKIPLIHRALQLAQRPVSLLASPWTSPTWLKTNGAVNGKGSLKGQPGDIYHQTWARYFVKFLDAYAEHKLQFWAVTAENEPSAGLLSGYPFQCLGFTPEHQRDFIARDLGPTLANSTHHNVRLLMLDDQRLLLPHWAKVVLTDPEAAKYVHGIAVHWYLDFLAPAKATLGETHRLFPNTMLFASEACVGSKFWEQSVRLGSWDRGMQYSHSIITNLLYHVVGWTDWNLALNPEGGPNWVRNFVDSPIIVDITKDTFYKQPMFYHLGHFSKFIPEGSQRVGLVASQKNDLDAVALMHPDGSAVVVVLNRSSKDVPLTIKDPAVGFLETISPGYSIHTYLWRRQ
Method in brief: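 Normal human glucocerebrosidase (0.2 nM) with blue fluorogenic substrate (80 uM final) in citrate/phosphate pH 5.9 with 10mM sodium taurocholate, 0.01% tween-20; 40 min RT, NaOH/glycine stop; fluorescence Ex 365/Em 440; AC50 from a titration from 0.6 nM upwards.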

[2] = AP1 Signaling Pathway (AID 357; active = well fitted curve in either direction with a large enough effect, not every such curve was filed as active; note: % is set by controls: 0 for no effect and ±100 for the full control effect); conditions: ME-180 AP-1-bla reporter, EGF-induced, beta-lactamase ratio, 5 h; at 7.69 µM (top of the series) unless noted
Method in brief: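 AP-1-bla ME-180 cells with beta-lactamase reporter under AP-1 response element, stimulated with EC50 EGF; compounds titrated, 5 hours at 37 degrees Celsius. CCF4 read at 460/530 nm ratio; positive and negative modulators judged by AC50.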

[3] = molecular target: Cytochrome P450 1A2 (Homo sapiens) (UniProt P05177); experiment: p450-cyp1a2 (AID 410; calls by dose curve; note: potency is the fitted concentration of half-maximal effect)
Cytochrome P450 1A2 (Homo sapiens), sequence (P05177 whole entry, looked up): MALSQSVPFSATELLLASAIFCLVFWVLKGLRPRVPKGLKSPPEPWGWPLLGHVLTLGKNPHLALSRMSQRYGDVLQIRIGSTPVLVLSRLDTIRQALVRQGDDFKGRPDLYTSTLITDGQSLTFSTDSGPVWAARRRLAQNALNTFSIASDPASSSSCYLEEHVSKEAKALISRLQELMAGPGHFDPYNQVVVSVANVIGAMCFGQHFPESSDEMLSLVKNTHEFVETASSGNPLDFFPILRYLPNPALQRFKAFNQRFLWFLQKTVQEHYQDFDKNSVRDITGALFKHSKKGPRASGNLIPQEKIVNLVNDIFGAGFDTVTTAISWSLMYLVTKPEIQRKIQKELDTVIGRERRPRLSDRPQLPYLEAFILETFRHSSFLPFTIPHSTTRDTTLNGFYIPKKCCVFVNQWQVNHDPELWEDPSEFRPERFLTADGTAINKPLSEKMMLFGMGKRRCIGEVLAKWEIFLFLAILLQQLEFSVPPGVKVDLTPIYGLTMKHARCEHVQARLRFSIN
Method in brief: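 Read-out is luminescence from luciferin produced by CYP1A2 demethylation of Luciferin-ME (100uM, at Km). Detection reagent stopped the 60 min NADPH-dependent reaction; signals were normalized to 57 uM furafylline.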

[4] = NFAT Signaling Pathway (AID 444; active = well fitted curve in either direction with a large enough effect, not every such curve was filed as active;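 note: carbachol stimulus at about its EC50 of 1 µM final; % is set by controls: 0 for no effect and ±100 for the full control effect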); conditions: Jurkat NFAT-bla M1, carbachol, beta-lactamase ratio, 5 h; at 7.69 µM (top of the series) unless noted
Method in brief: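 Jurkat cells carrying an NFAT-driven β-lactamase reporter and co-transfected muscarinic M1 receptor were treated with compound plus carbachol (1 uM final, an EC50 level) for 5 h at 37 °C. CCF4 loading followed for 1 h at RT; 460/530 nm ratio gave %activity.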

[5] = Stat Signaling Pathway (AID 446; active = well fitted curve in either direction with a large enough effect, not every such curve was filed as active;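 note: ME-180 cervical cancer cells given 40 pM IL-6 alongside compound; SIE-controlled beta-lactamase reporter measured as 460/530 nm FRET emission ratio; % is set by controls: 0 for no effect and ±100 for the full control effect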); conditions: ME-180 (cervical carcinoma) SIE beta-lactamase reporter, IL-6 stimulated, 5 h; at 7.69 µM (top of the series) unless noted
Method in brief: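 Normalization used AC90 stimulation (300 pM IL-6) and AC90 inhibition (125 nM pan-JAK inhibitor at 40 pM IL-6). The underlying signal is SIE-driven beta-lactamase in ME-180 cells after 5 h IL-6 exposure with compound.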

[6] = molecular target: Glucocorticoid receptor (Homo sapiens) (UniProt P04150); experiment: GR-EFC Redistribution (AID 451; calls by dose curve; note: potency is the fitted concentration of half-maximal effect); conditions: CHO-K1 GR-EFC translocation, beta-gal luminescence, 2 h
Glucocorticoid receptor (Homo sapiens), sequence (P04150 whole entry, looked up, the tested form may be a part): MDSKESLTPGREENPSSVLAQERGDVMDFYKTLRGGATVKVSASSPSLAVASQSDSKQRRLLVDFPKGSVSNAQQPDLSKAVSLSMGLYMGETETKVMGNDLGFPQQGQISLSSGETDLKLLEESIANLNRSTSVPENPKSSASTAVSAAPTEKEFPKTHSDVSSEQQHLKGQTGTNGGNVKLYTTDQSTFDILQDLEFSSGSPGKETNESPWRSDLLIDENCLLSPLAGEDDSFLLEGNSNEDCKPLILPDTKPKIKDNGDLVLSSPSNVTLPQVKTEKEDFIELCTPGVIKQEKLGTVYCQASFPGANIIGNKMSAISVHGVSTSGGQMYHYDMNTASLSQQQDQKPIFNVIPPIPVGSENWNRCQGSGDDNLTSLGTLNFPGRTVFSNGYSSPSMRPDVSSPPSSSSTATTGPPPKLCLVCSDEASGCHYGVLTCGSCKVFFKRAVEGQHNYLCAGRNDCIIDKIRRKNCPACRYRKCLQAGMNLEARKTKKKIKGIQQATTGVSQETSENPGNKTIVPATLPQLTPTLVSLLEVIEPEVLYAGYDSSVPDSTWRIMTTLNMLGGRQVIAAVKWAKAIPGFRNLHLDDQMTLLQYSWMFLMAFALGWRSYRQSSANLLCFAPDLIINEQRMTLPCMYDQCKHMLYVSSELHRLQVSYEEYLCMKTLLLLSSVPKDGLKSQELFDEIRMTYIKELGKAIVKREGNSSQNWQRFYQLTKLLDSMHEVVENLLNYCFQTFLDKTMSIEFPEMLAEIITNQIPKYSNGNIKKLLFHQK
Method in brief: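 CHO-K1 cells stably expressing nuclear-localized β-gal enzyme acceptor and GR fused C-terminally to the enzyme donor fragment; ligand-driven nuclear translocation restores β-gal by complementation. Compounds titrated up to 46 uM final, 2 h at 37 °C; luminescence read.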

[7] = molecular target: Mitogen-activated protein kinase 10 (Mus musculus) (UniProt Q61831); experiment: JNK3 AlphaScreen Assay (AID 530; active = well fitted curve in either direction with a large enough effect, not every such curve was filed as active;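 note: kinase came from lysate of stimulated human HepG2 cells; signal reports phosphorylation of biotinylated GST-cJun 1-79 at Ser73 with 10 µM ATP; % is set by controls: 0 for no effect and ±100 for the full control effect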)
Method in brief: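 Biotinylated GST-cJun(1-79) served as substrate for JNK3 in HepG2 lysates stimulated with IL-1beta and TNF-alpha. ATP was 10 uM final, pH 7.6. Ser73 phosphorylation was quantified by AlphaScreen (680 nm excitation).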

[8] = molecular target: 3',5'-cyclic-AMP phosphodiesterase 4B (Homo sapiens) (UniProt Q07343); experiment: qHTS Assay for Inhibitors of PDE-IV (AID 607; active = well fitted activation curve with a large enough effect in the main read-out, with a control signal flat, not every such curve was filed as active; note: potency is the fitted concentration of half-maximal effect)
3',5'-cyclic-AMP phosphodiesterase 4B (Homo sapiens), sequence (Q07343 whole entry, looked up): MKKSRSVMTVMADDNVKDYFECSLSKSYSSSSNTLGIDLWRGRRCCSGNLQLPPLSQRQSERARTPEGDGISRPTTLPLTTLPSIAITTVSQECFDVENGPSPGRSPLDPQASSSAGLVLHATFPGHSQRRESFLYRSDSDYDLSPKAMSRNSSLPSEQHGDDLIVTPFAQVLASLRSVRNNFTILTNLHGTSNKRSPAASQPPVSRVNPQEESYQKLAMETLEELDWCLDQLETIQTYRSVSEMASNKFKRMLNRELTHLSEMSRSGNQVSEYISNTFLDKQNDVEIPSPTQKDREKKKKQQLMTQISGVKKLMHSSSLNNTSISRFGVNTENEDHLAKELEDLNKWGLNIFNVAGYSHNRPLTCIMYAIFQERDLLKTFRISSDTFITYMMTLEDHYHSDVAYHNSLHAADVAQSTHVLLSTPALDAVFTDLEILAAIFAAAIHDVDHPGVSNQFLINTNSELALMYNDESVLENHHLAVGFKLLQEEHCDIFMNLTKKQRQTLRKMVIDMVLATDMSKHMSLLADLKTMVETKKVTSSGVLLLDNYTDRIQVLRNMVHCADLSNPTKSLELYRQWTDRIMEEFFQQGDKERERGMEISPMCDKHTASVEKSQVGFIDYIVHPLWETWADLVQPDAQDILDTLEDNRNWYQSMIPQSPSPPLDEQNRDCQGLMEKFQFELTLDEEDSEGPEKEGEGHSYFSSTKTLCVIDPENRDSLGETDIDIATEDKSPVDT
Method in brief: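 HEK293 ACTOne cells with CNG channel (1000/well), endogenous PDE4; membrane potential dye, compounds up to 22.9 uM final. Fluorescence Ex 535/Em 590; RO 20-1724 (100 uM final) as reference.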

[9] = qHTS Assay for Lipid Storage Modulators (AID 1519; calls by dose curve); conditions: Drosophila S3 cells, BODIPY lipid droplet/cell ratio, laser cytometry, cells loaded with oleic acid; for activity change, negative = inhibition: at 57.5 µM (top of the series)
Method in brief: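 Cells seeded at 5,000 per well were treated with compounds over a concentration series and loaded with oleic acid (400 uM, as added). Lipid droplet fluorescence (488 nm excitation, 500-530 nm channel) was read by laser-scanning cytometry and normalized to 20 uM Triacsin C.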

[10] = molecular target: Dual specificity protein kinase CLK4 (Homo sapiens) (UniProt Q9HAZ1); experiment: qHTS Assay for Inhibitors of CDC-like Kinase 4 (Kinase-Glo Assay) (AID 1770); note: nearly all actives have a fitted effect of over 65% in size; note: potency is the fitted concentration of half-maximal effect
Dual specificity protein kinase CLK4 (Homo sapiens), sequence (Q9HAZ1 whole entry, looked up): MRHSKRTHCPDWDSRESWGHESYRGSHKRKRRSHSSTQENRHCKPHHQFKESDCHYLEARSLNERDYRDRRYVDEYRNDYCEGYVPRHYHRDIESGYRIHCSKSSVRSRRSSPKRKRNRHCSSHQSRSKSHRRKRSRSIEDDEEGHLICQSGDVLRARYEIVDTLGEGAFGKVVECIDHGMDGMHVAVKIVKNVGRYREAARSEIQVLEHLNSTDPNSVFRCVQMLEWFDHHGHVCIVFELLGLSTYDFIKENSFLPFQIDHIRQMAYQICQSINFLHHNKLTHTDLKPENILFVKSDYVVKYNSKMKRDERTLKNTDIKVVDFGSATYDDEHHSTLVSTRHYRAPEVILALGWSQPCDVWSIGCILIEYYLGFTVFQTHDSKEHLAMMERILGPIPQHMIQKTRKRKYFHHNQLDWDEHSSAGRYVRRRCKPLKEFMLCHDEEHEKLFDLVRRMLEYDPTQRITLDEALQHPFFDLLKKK
Method in brief: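 Recombinant human Clk4 (25 nM) phosphorylated RS repeat peptide (100 uM) with 1 uM ATP in Tris pH 7.5/MgCl2/EGTA/DTT/Triton buffer for 4.5 h at room temperature. Residual ATP was quantified by Kinase-Glo luciferase luminescence.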

[11] = molecular target: Ubiquitin carboxyl-terminal hydrolase 1 (Homo sapiens) (UniProt O94782); experiment: Inhibitors of USP1/UAF1: Pilot qHTS (AID 504865); note: nearly all actives have a fitted effect of over 35% in size; note: potency is the fitted concentration of half-maximal effect
Ubiquitin carboxyl-terminal hydrolase 1 (Homo sapiens), sequence (O94782 whole entry, looked up): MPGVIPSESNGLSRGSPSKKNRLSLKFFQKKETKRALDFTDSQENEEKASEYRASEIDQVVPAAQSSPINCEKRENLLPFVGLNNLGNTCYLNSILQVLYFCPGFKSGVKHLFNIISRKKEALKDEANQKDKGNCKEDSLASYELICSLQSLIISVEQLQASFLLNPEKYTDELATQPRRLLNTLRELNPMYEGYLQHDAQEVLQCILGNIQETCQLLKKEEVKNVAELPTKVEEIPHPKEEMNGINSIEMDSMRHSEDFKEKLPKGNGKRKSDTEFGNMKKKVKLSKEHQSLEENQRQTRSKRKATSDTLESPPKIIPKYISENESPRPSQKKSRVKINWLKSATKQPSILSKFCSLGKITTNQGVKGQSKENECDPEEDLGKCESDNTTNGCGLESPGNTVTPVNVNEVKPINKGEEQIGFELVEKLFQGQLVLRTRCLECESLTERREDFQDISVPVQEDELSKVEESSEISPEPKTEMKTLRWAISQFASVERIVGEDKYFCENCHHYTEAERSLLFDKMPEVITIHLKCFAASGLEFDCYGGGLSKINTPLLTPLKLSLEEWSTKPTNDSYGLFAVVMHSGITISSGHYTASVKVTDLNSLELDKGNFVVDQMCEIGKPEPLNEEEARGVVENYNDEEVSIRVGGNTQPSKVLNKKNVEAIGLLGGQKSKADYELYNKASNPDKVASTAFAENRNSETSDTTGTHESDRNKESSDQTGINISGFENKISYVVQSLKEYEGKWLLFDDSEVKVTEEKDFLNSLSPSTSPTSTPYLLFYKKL
Method in brief: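 USP1/UAF1 complex (1nM) preincubated with compound 15 min at room temperature, then Ub-Rho substrate (150nM final) added. Fluorescence read kinetically at 480/540 nm, 6 reads every 60 seconds. Buffer: 50mM HEPES pH 7.8, 0.5mM EDTA, 0.1 mg/ml BSA, 1mM TCEP, 0.01% Tween-20.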

[12] = Primary qHTS for small molecule stabilizers of the endoplasmic reticulum resident proteome: Secreted ER Calcium Modulated Protein (SERCaMP) assay (AID 1508630); note: % is set by controls: 0 for no effect and ±100 for the full control effect
Method in brief: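 The SH-SY5Y reporter protocol was run at 3 concentrations up to 38.3 uM (primary) or 11 concentrations (follow-up): 16 h compound, 100 nM thapsigargin for 4 h, then extracellular luciferase luminescence.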

[13] = molecular target: Glucocorticoid receptor (Homo sapiens) (UniProt P04150); experiment: GR-GFP Redistribution (AID 450;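 active = compounds whose dose series gives a full or clear partial fitted curve of increased nuclear translocation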; note: potency is the fitted concentration of half-maximal effect); conditions: U2OS GR-GFP nuclear translocation, laser cytometry, 2 h
[14] = molecular target: Cytochrome P450 3A4 (Homo sapiens) (UniProt P08684); experiment: qHTS Assay for Inhibitors and Substrates of Cytochrome P450 3A4 (AID 884); note: potency is the fitted concentration of half-maximal effect; nearly all actives have a fitted effect of over 50% in size
Cytochrome P450 3A4 (Homo sapiens), sequence (P08684 whole entry, looked up): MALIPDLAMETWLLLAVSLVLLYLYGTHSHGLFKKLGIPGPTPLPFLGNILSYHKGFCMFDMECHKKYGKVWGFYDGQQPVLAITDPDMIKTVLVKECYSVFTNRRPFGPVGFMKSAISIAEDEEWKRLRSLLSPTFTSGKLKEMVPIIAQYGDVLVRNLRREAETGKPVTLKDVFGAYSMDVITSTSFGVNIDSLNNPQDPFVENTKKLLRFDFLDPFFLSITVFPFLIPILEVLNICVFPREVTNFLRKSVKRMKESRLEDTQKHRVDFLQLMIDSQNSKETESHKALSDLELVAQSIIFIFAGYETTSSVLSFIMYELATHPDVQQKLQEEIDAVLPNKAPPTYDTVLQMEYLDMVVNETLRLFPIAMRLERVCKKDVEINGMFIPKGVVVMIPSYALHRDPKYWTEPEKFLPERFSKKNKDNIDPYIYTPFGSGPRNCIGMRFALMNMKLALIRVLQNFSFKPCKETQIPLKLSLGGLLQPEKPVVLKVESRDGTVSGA
Method in brief: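 Luminescent readout of luciferin produced by CYP3A4 (20 nM) dealkylation of Luciferin-PPXE, 25 uM (its KM). NADPH-driven reaction ran 60 min at RT after 10 min compound preincubation; data scaled to 57 uM ketoconazole as 100% inhibition.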

[15] = molecular target: Cytochrome P450 3A4 (Homo sapiens) (UniProt P08684); experiment: qHTS Assay for Activators of Cytochrome P450 3A4 (AID 885); note: nearly all actives have a fitted effect of over 65% in size
Method in brief: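 Human CYP3A4 dealkylates Luciferin-PPXE to luciferin, which luciferase detection converts to light. Substrate was at its KM (25uM), buffer 200mM KPO4, reaction 60 min at RT.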

[16] = molecular target: Dual specificity protein kinase CLK4 (Homo sapiens) (UniProt Q9HAZ1); experiment: qHTS Assay for Inhibitors of CDC-like Kinase 4 (ADP-Glo Assay) (AID 1771); note: % is set by controls: 0 for no effect and ±100 for the full control effect; nearly all actives have a fitted effect of over 70% in size
Method in brief: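 In this ADP-Glo format, 1 uM ATP and 100 uM RS peptide served as substrates for 25 nM Clk4 in Mg2+/EGTA/DTT/Triton buffer; reactions ran 1 hr at room temperature before luminescent ADP quantification.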

[17] = molecular target: Dual specificity protein kinase CLK4 (Homo sapiens) (UniProt Q9HAZ1); experiment: qHTS Assay for Inhibitors of CDC-like Kinase 4 (ADP-FP Assay) (AID 1795); note: % is set by controls: 0 for no effect and ±100 for the full control effect; nearly all actives have a fitted effect of over 60% in size
Method in brief: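 Recombinant human Clk4 (6.25 nM) phosphorylated RS repeat peptide (100 uM) with 1 uM ATP in Tris pH 7.5/MgCl2/EGTA/DTT/Triton buffer for one hour. ADP was quantified by Transcreener competitive fluorescence polarization against an ADP calibration curve.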

[18] = molecular target: Cytochrome P450 2C9 (Homo sapiens) (UniProt P11712); experiment: qHTS Assay for Inhibitors and Substrates of Cytochrome P450 2C9 (AID 883); note: % is set by controls: 0 for no effect and ±100 for the full control effect; nearly all actives have a fitted effect of over 60% in size
Cytochrome P450 2C9 (Homo sapiens), sequence (P11712 whole entry, looked up): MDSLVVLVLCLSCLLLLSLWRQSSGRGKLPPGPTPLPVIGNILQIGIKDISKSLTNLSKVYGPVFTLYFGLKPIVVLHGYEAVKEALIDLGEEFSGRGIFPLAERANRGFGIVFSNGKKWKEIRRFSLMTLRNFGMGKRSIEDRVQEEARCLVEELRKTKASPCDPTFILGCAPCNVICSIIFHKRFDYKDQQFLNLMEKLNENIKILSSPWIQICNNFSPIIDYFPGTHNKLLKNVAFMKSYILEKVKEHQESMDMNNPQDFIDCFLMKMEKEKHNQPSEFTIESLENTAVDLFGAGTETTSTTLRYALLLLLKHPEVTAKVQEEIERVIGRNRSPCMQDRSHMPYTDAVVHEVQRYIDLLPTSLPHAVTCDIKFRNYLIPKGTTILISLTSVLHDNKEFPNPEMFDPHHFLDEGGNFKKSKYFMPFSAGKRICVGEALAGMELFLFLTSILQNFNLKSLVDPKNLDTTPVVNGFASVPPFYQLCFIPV
Method in brief: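 Human CYP2C9 (10nM) hydroxylated Luciferin-H (100uM, at its KM) to luciferin in 25mM KPO4. Compound was preincubated 10 min at 37C, then NADPH regeneration started a 60 min reaction at 37C. Luminescence was read after detection reagent, normalized to 57uM sulphaphenazole.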

[19] = measured here: cell count channel max response
[20] = measured here: lipid channel max response

Row | SMILES | Potency [1] | activity change, negative = inhibition [2] | Potency [3] | activity change, negative = inhibition [4] | activity, negative = inhibition [5] | Potency [6] | outcome [7] | Potency [8] | activity change, negative = inhibition [9] | max response [9, 19] | max response [9, 20] | Potency [10] | Potency [11] | Potency [12] | Potency [13] | Potency [14] | Potency [15] | Potency [16] | Potency [17] | activity change, negative = inhibition [18]
1 | Cc1noc(C)c1-c1nccc(N2CCOCC2)n1 | > 11.4 µM (inactive) | 19% (inactive) | 0.631 µM (active) | 4.77% (inactive) | 14.5% (inactive) | > 46 µM (inactive) | inactive | inactive | 6.74% (inactive) | 6.28% | 17% | 14.1 µM (active) | inactive | inactive | – | – | – | – | – | –
2 | Fc1ccc(Nc2ccnc(-c3ccoc3)n2)cc1 | > 11.4 µM (inactive) | -6.54% (inactive) | 1 µM (active) | 6.01% (inactive) | 8.8% (inactive) | > 46 µM (inactive) | inactive | inactive | 8.99% (inactive) | 9.29% | 17.6% | – | inactive | inactive | > 46 µM (inactive) | 7.94 µM (active) | inactive | inactive | – | –
3 | O=c1c(-c2ccccc2)nc2cnc(Nc3ccccc3)nc2n1Cc1cccs1 | > 11.4 µM (inactive) | -15.4% (inactive) | – | – | – | > 46 µM (inactive) | inactive | – | -3.34% (inactive) | 8.31% | 4.81% | inactive | – | inactive | > 9.22 µM (inactive) | – | – | – | inactive | –
4 | CN(C)C(=O)c1ccc(-c2nc(NC3CCNCC3)c3ccccc3n2)cc1 | > 11.4 µM (inactive) | 7.64% (inactive) | 20 µM (active) | 12.4% (inactive) | 11.2% (inactive) | > 46 µM (inactive) | inactive | inactive | 4.99% (inactive) | 14.8% | 18.3% | – | inactive | inactive | > 46 µM (inactive) | – | – | – | inactive | 46.2% [at 2.29 µM] (inactive)
5 | COc1ccc(CNc2cc(-c3cccc(C#N)c3)ncn2)c(OC)c1 | > 11.4 µM (inactive) | -14.7% (inactive) | – | – | -2.42% (inactive) | > 46 µM (inactive) | inactive | – | 7.91% (inactive) | 18.5% | 23.9% | – | inactive | inactive | > 46 µM (inactive) | – | – | – | inactive | –
6 | CCNc1ncc2nc(C)c(=O)n(C3CC3)c2n1 | > 11.4 µM (inactive) | -8.59% (inactive) | 5.01 µM (active) | -13.9% (inactive) | -2.73% (inactive) | > 46 µM (inactive) | inactive | 2.51 µM (active) | -1.33% (inactive) | 6.66% | 4.64% | – | inactive | inactive | > 9.22 µM (inactive) | – | – | – | inactive | –
7 | Cc1ccccc1-c1nc(NCc2cccs2)c2ccccc2n1 | – | – | – | – | -16.7% (inactive) | – | inactive | – | 5.52% (inactive) | -1.85% | 1.44% | – | 14.1 µM (active) | inactive | > 46 µM (inactive) | – | – | – | inactive | –
